Experiments:
[1] = NFkB reporter suppression in cystic fibrosis bronchial cells – cell-based, uHTS hits, panel, cytotoxicity readout, dose response (AID 624344); settings: CF bronchial epithelial cells, PAF-induced NFkB reporter inhibition, with PAF, run 1; at 79 µM (top of the series) unless noted
[2] = as above; settings: CF bronchial epithelial cells, PAF-induced NFkB reporter inhibition, with PAF, run 2; at 79 µM (top of the series) unless noted

Structure (SMILES) | inhibition [1] [%] | inhibition [2]
CS(=O)(=O)c1ccc2nc(NC(=O)Nc3cccc(Cl)c3)sc2c1 | 79.3 | 83.9%
Cc1cccc(C)c1NS(=O)(=O)c1ccc(-c2cnc(C3CC3)o2)cc1 | 112 | 105%
COc1ccc(CNc2nn3c(-c4cccc(C(=O)N(C)C)c4)cnc3s2)cc1 | 113 | 104%
C=C1C(=O)C2=CC1CCC(=O)C1(C)CCC(OC(C)=O)C(C)(C)C1CC2O (configuration not stated) | 94.6 | 107%
CC(C)[C@H](CO)Nc1nc(NCc2ccc(S(N)(=O)=O)cc2)c2ncn(C(C)C)c2n1 | 107 | 110%
O=C(CCS(=O)(=O)c1ccccc1)N(CCCN1CCOCC1)c1nc2c(F)cccc2s1 | 97.5 | 95.9%
Cc1ccnc(NC(=O)Cc2ccc(-c3ccccc3)cc2)c1 | 111 | 105%
Brc1ccc2ncnc(NCc3ccco3)c2c1 | 109 | 105%
C=CCN(CC=C)c1ncnc2[nH]ncc12 | 99.9 | 109%
COC(=O)c1c(C)n(-c2ccc(OC)cc2)c2ccc(O)cc12 | 103 | 94.9%
CCOC(=O)N1CCC(NC(=O)c2ccc3c(c2)N=C(C)c2c(C)ccc(C)c2S3)CC1 | 92.2 | 115%
CC[C@@H](C(=O)[C@@H](C)[C@@H](O)[C@H](C)[C@@H]1O[C@@H]([C@@H](CC)C(=O)O)CC[C@@H]1C)[C@H]1O[C@]2(C=C[C@@H](O)[C@]3(CC[C@@](C)([C@H]4CC[C@](O)(CC)[C@H](C)O4)O3)O2)[C@H](C)C[C@@H]1C | 117 | 107%
COc1ccc([C@]2(C(C)C)ON(c3ccccc3C(F)(F)F)C2=O)cc1 | 103 | 91.5%
Cc1ccc2c(c1)C(=O)C(=O)N2Cc1ccc(C(F)(F)F)cc1 | 111 | 100%
COc1cc(-c2cc(C(=O)Nc3ccc(S(=O)(=O)NCc4ccco4)cc3)c3ccccc3n2)cc(OC)c1OC | 109 | 102%
Fc1ccccc1-c1csc(=Nc2cccnc2)n1CCCn1ccnc1 | 116 | 94.9%
Cc1ccc(Sc2c(C=O)c3ccccc3n2C)cc1 | 105 | 104%
COc1ccc(CN(CCC(c2ccc(F)cc2)C2CCOC(C)(C)C2)C(=O)c2ccco2)cc1 (configuration not stated) | 105 | 111%
CCOC(=O)Nc1nc(-c2ccccc2)c(C(=O)c2ccccc2)s1 | 99.4 | 78.8%
COc1cccc(-c2ccc3ncnc(NCc4ccc5c(c4)OCO5)c3c2)c1 | 97.6 | 113%
COc1ccc(-c2cc(=O)oc3cc(OC(=O)C4CCCCC4)ccc23)cc1 | 110 | 101%

Structure (SMILES) | inhibition [1] [%] | inhibition [2]
O=C(COC(=O)c1c2c(nc3ccccc13)CCN(Cc1ccccc1)C2)Nc1c(F)cccc1F | 79.5 | 74%
COc1ccc(-c2cnc(N)nc2-c2ccc(OC)cc2O)cc1 | 112 | 102%
CC(=O)c1ccc(NC(=O)Nc2ccc3c(c2)N(C)C(=O)CS3)cc1 | 98.3 | 106% [at 19.8 µM]
CC1=C(C(=O)OCc2ccc3c(c2)OCO3)C(c2cccc([N+](=O)[O-])c2)NC(=O)N1 (configuration not stated) | 79.1 | 92.2% [at 19.8 µM]
COc1ccc(-c2cc(NC=O)c3ncc(-c4cc(OC)c(OC)c(OC)c4)n3c2)cc1 | 50.1 | 53.5%
O=C(OC1CCOC1=O)c1ccccc1C(=O)c1ccc(Cl)c([N+](=O)[O-])c1 (configuration not stated) | 98.5 | 105%
COc1cccc(C(=O)N2C(C(C)C)COc3cc(Br)ccc3S2(=O)=O)c1 (configuration not stated) | 118 | 101%
CCOc1cccc(-c2nnc3sc(C4CCCCC4)nn23)c1 | 102 | 116%
Cc1ccc(S(=O)(=O)n2cc(-c3ccccc3)c3ccccc32)cc1 | 114 | 108%
CN(C)CCCN(C(=O)CCOc1ccccc1)c1nc2c(F)cccc2s1 | 99.3 | 99.1%
COc1cc(O)cc2cc3c(c(O)c12)C(=O)CC(C)(O)O3 (configuration not stated) | 99.9 | 108%
CCc1cc(-c2[nH]ncc2-c2ccc(OC)cc2)c(O)cc1O | 115 | 104%
Cc1cccc(CS(=O)(=O)c2ncc(Cl)c(C(=O)NCc3ccccc3)n2)c1 | 92.1 | 88.2%
CCC(Oc1ccccc1)C(=O)Nc1ncc([N+](=O)[O-])s1 (configuration not stated) | 112 | 98.9%
COc1ccc(-c2cc(=O)oc3c(C)c(O)ccc23)cc1 | 94.8 | 101%
COc1ccc(NC(=O)Nc2nnc(-c3ccncc3)s2)cc1 | 67.9 | 68.6%
CC(C)C[C@@H](CN1CCC[C@@H]1CN1C(=S)NC[C@@H]1Cc1ccc(O)cc1)N1C[C@H](Cc2ccc(O)cc2)N(CC2CCCCC2)C1=S | 105 | 118%
O=C1N(c2ccccc2C(F)(F)F)O[C@]1(c1ccccc1)C1CCCCC1 | 90.7 | 98.7%
COc1ccc2[nH]c3c(c2c1)CCN1C(=O)C(CC(=O)NCCC2=CCCCC2)C[C@H](C(=O)N2CCCCC2)[C@@]31CCc1ccccc1 (some centres not stated) | 104 | 40.2% [at 39.5 µM]
CC(=O)Oc1c(Br)cc(N(C(C)=O)S(=O)(=O)c2ccccc2)c2ccccc12 | 72.3 | 88.1%

Source: PubChem BioAssay
